CtBP-E1A blk: qHTS Assay for Inhibitors of the CtBP/E1A Interaction; activity change, % (no concentration beside the values); 340,000 tested, 0.49% active; AID 651724, 2012; AlphaScreen GST-E1A/His-CtBP binding, 1536-well; active compounds read low; CtBP / adenovirus E1A interaction (AlphaScreen); in the data active means activity change below about -65%; inconclusive means mostly about -30% to -63%
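Steps: dispense buffer (Tris pH 8.0, NaCl 300 mM, TCEP 1 mM, BSA, Tween 20); add 5X protein mix (GST-E1A, His-CtBP, 125 nM each); pin 23 nL compound; 2 h at 37 °C, dark; add 5X beads (50 ug/mL); 1 h; read.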
IL-1B inflam inh: qHTS for Inhibitors of Inflammasome Signaling: IL-1-beta AlphaLISA Primary Screen | THP-1 LPS/ATP IL-1B secretion, AlphaLISA, 16 h; active compounds read low | activity change, % at 57.5 µM | 360,000 tested, 4.7% active | AID 743279, 2014; in the data active means activity change below about -50%; inconclusive means mostly about -30% to -49%
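Secreted IL-1B measured by AlphaLISA bead assay after 16 h compound exposure of THP-1 cells; compounds (final up to 57.5 uM) added 1 h before LPS (250 ng/mL) and ATP (1.25 mM) stimulation; lower signal means less secretion.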
Six1-Eya2 inh: qHTS Assay for Inhibitors of the Six1/Eya2 Interaction; 360,000 tested, 0.56% active; activity change, % (test concentration not listed); Homeobox protein SIX1 (Homo sapiens) + Protein phosphatase EYA2 (Homo sapiens), …; AlphaScreen GST-Six1/His-Eya2 binding, biochemical; active compounds read low; in the data active means activity change below about -65%; inconclusive means mostly about -30% to -63%
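Six1/Eya2 binding was read as AlphaScreen signal after compounds were pinned into GST-Six1 plus His-tagged Eya2 (5X stock 250/500 nM) in pH 8.0 Tris/NaCl/TCEP buffer, beads added, then incubated 1 h, 37 C, dark.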
TDP1 cell noCPT: qHTS for Inhibitors of human tyrosyl-DNA phosphodiesterase 1 (TDP1): qHTS in cells in absence of CPT; Potency, µM (doses to about 46.2 µM), without a hit: at the top dose activity change, negative = growth inhibition, hits mostly inhibitors; AID 686978, 2013; DT40 Tdp1-/- hTDP1 cells, no CPT, ATP luminescence, 48 h; 420,000 tested, 15% active; further: potency means the concentration at half of the fitted maximal effect; nearly all actives have a fitted effect of over 55% in size
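Chicken DT40 Tdp1-/- cells complemented with human TDP1, screened without camptothecin (DMSO vehicle only), 400 cells/well. Compounds pin-transferred, cells incubated at 37 °C for at least 48 hr. Growth read as ATP-dependent luminescence (CellTiter-Glo, 30 min at RT).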
DT40 TDP1 CPT: qHTS for Inhibitors of human tyrosyl-DNA phosphodiesterase 1 (TDP1): qHTS in cells in presence of CPT; chicken DT40 Tdp1-/-;hTDP1 cells + 20 nM CPT, ATP luminescence, 48 h; Potency, µM (series often up to 46.2 µM), for inactives: at the highest dose activity change, negative = growth inhibition, most hits filed as inhibitors; 420,000 tested, 12% active; AID 686979, 2013; further: potency means the concentration at half of the fitted maximal effect; nearly all actives have a fitted effect of over 55% in size
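Chicken DT40 Tdp1-/- cells complemented with human TDP1, 400 cells/well, exposed to compounds plus 20 nM camptothecin for at least 48 h at 37 C; viability read as ATP content by CellTiter-Glo luminescence.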
TDP1 block: qHTS Assay for Inhibitors of Tyrosyl-DNA Phosphodiesterase (TDP1) | Tyrosyl-DNA phosphodiesterase 1 (Homo sapiens), Q9NUW8 | recombinant TDP1, AlphaScreen DNA substrate cleavage | Potency, µM (series often up to 130 µM), for inactives: at the highest dose activity change, negative = inhibition, actives largely listed as inhibitors | 350,000 tested, 0.28% active; further: potency means the concentration at half of the fitted maximal effect; nearly all actives have a fitted effect of over 40% in size
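Enzyme-compound mixtures sat 15 min at room temperature, followed by a 5 min reaction with 15 nM final substrate and 10 min with AlphaScreen beads. Recombinant human Tdp1 was used at 1 nM final.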
* = called active by the depositor; [ ] = dose if it differs, or a comment. Most compounds without a hit are left out; they make up all but 18% or so of the library. Unless noted, the call rests on the fitted dose curve; in most records, active means well fitted curve in the direction sought with a large enough effect; inconclusive means small, poorly fitted or top-dose-only effect, or another doubt; inactive means no such curve, though single readings can be large; an effect the other way counts as inactive or inconclusive. On the % scale 0 is the no-effect control and ±100 the full control effect.

CCOC(=O)c1cccc(C2=C(CNC(C)=O)[C@H]3CC[C@@H](C2)N3Cc2ccccc2)c1 was read as CtBP-E1A blk -1, IL-1B inflam inh -15, Six1-Eya2 inh 1, TDP1 cell noCPT inconclusive and DT40 TDP1 CPT -3%.
NCC(=O)c1ccccc1 was read as CtBP-E1A blk 6, IL-1B inflam inh 6, Six1-Eya2 inh 0, TDP1 cell noCPT 0%, DT40 TDP1 CPT inconclusive and TDP1 block -1%[56.1 µM].
CCCCCC1C(=O)O[C@H](C)[C@@H](NC(=O)c2cccc(NC=O)c2O)C(=O)OC(C)C1OC(=O)CC(C)C (some centres undefined) was read as TDP1 cell noCPT 0.046µM*, DT40 TDP1 CPT 0.046µM* and TDP1 block 14%[56.1 µM].
`COc1ccc(-[n+]2c(-c3ccccc3)cc(-c3ccccc3)cc2-c2ccccc2)cc1` gave CtBP-E1A blk 0, IL-1B inflam inh -76*, Six1-Eya2 inh -3, TDP1 cell noCPT 0.26µM* and DT40 TDP1 CPT 0.41µM*.
For Nc1c(C(=O)Nc2ccc(Cl)c(C(F)(F)F)c2)sc2nc3c(cc12)N1CCC3CC1 the results were TDP1 cell noCPT 13µM*, DT40 TDP1 CPT 13µM* and TDP1 block -6%.
For Brc1ccccc1Cn1c(-c2cncs2)nc2ccccc21 the results were CtBP-E1A blk -14, IL-1B inflam inh 5, Six1-Eya2 inh 1, TDP1 cell noCPT 16µM*, DT40 TDP1 CPT inconclusive and TDP1 block 3%.
C[C@@H]1CCC2[C@@H](C)C(=O)O[C@@H]3OC4(C)CCC1[C@@]23OO4 (some centres undefined) was read as IL-1B inflam inh 1, Six1-Eya2 inh 10, TDP1 cell noCPT 8.2µM*, DT40 TDP1 CPT 4.1µM* and TDP1 block 2%.
Screening Oc1c(Br)cc(Br)cc1Oc1ccc(Br)cc1Br returned TDP1 block -8%.
CC(=O)c1cn(Cc2ccccc2F)c2ccccc12 was read as CtBP-E1A blk -7, IL-1B inflam inh -4, Six1-Eya2 inh 12, TDP1 cell noCPT 4.6µM* and DT40 TDP1 CPT 8.2µM*.
COc1cc(/C=C/C(=O)c2c(O)n(CCc3ccccc3)c(=O)[nH]c2=O)ccc1O was read as CtBP-E1A blk -6, IL-1B inflam inh -99*, Six1-Eya2 inh -17, TDP1 cell noCPT 10µM*, DT40 TDP1 CPT 13µM* and TDP1 block 3%.
Nc1cccc(SC2CC(=O)N(c3ccc(Cl)cc3C(=O)c3ccccc3)C2=O)c1 (centres undefined) was read as CtBP-E1A blk -6, IL-1B inflam inh 13, Six1-Eya2 inh -4, TDP1 cell noCPT 21µM* and DT40 TDP1 CPT inconclusive.
Screening C[C@]12CC[C@H](O)CC1C(=O)CC1C2CC[C@@]2(C)C1CC[C@@H]2O (some centres undefined) returned CtBP-E1A blk 6, IL-1B inflam inh 8, Six1-Eya2 inh 7, TDP1 cell noCPT -12%, DT40 TDP1 CPT -15% and TDP1 block 3%.
Screening Oc1ccc2c3c1O[C@H]1c4oc5ccccc5c4C[C@@]4(O)C(C2)N(CC2CC2)CC[C@]314 returned TDP1 cell noCPT inconclusive, DT40 TDP1 CPT inconclusive and TDP1 block 7%.

Assay outcomes (PubChem)
